Experiments:
Test in all cases: log2 ratio of Biotin-Ahx-Ub-VS probe labelling (fragment/DMSO); higher = less target engagement (more negative = stronger competition), active = hit call of the paper (q ≤ 0.05, log2 ratio ≤ -1)
Conditions in all cases: compound concentration: 200 uM; treatment time: 3 h
USP42 = molecular target: T1, USP42 (UniProt Q9H9J4)
T1 sequence (whole entry): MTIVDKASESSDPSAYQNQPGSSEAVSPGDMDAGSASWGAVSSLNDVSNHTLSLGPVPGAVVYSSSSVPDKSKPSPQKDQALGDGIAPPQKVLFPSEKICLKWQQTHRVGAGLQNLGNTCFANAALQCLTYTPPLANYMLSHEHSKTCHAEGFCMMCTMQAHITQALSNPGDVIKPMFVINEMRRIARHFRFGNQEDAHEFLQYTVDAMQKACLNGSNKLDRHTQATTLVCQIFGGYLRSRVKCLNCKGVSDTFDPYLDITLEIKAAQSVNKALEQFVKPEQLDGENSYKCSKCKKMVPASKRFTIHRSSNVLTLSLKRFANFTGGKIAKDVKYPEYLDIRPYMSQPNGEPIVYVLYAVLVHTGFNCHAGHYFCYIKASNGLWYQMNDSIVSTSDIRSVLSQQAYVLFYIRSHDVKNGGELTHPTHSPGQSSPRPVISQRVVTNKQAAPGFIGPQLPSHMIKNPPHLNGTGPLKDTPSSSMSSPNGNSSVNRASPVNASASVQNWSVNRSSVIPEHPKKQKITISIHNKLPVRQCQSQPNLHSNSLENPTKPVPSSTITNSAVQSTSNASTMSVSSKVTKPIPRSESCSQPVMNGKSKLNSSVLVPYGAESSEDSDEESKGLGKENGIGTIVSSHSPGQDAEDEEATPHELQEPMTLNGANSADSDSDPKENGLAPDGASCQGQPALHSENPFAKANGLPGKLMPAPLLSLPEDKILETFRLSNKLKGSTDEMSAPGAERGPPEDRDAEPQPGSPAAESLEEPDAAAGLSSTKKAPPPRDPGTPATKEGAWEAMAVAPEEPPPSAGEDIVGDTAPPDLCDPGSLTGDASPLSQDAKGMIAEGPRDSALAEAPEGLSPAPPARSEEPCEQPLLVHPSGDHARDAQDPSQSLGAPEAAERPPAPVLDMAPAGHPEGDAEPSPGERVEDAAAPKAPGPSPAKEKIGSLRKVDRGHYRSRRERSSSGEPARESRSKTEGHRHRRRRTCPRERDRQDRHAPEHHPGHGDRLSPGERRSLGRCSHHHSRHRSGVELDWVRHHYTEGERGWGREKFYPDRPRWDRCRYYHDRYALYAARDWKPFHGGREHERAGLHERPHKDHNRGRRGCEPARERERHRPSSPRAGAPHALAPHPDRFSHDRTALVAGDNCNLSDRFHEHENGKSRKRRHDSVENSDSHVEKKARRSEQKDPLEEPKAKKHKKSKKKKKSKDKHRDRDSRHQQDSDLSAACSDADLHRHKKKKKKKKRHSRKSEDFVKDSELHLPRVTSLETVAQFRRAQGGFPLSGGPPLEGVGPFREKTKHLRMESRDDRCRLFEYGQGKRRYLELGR
How it was run: (§1)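 HEK293T lysate (495 µg per sample, in Tris/CHAPS/IGEPAL buffer with protease inhibitors) was exposed in triplicate for 3 h to fragment at 200 µM or to vehicle, then to Biotin-Ahx-Ub-VS at 0.5 µM final for 1 h. Labelled DUBs were enriched on NeutrAvidin, digested with LysC and trypsin, and analysed by diaPASEF LC-MS/MS. Spectronaut label-free quantities were normalised to the global median, and values are average log2 ratios of fragment over vehicle from an unpaired t-test. Only proteins with ≥2 unique peptides were used.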

USP46 = USP46 (UniProt P62068)
How it was run: as §1

USP47 = molecular target: T2, USP47 (UniProt Q96K76)
T2 sequence (whole entry): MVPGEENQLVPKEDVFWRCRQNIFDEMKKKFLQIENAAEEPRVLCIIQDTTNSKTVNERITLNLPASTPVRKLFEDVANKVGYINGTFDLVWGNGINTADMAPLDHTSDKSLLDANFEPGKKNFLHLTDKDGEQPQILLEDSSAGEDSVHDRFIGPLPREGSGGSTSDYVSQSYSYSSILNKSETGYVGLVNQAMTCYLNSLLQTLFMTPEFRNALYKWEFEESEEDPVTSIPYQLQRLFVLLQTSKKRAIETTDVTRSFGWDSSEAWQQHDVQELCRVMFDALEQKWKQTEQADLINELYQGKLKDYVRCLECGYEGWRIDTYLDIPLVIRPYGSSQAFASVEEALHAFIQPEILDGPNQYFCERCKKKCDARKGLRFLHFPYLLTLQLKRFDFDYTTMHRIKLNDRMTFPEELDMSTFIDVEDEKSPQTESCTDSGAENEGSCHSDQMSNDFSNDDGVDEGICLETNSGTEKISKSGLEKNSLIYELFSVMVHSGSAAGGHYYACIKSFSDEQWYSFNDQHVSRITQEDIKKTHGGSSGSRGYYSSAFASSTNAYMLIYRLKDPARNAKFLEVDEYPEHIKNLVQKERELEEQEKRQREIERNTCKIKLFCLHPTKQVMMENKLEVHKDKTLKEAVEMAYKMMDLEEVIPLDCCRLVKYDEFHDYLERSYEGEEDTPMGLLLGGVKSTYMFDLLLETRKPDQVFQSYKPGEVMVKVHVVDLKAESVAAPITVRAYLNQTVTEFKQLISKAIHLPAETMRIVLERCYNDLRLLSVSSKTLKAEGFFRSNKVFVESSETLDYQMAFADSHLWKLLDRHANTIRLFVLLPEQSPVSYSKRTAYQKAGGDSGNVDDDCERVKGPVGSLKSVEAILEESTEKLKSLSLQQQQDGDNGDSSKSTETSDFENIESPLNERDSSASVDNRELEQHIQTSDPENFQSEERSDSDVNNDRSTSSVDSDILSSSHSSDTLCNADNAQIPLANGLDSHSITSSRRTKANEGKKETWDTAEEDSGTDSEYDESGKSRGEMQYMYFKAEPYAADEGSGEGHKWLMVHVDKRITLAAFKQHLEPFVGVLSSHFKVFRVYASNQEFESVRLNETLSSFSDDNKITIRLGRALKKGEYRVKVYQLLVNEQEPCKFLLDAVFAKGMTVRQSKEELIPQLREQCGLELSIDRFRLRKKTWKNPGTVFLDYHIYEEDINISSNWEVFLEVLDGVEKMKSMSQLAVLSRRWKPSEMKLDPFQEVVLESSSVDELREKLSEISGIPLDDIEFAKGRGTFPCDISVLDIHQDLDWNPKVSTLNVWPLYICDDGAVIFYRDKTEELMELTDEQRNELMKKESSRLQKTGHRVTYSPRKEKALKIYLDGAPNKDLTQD
How it was run: as §1

USP48 = molecular target: T3, USP48 (UniProt Q86UV5)
T3 sequence (whole entry): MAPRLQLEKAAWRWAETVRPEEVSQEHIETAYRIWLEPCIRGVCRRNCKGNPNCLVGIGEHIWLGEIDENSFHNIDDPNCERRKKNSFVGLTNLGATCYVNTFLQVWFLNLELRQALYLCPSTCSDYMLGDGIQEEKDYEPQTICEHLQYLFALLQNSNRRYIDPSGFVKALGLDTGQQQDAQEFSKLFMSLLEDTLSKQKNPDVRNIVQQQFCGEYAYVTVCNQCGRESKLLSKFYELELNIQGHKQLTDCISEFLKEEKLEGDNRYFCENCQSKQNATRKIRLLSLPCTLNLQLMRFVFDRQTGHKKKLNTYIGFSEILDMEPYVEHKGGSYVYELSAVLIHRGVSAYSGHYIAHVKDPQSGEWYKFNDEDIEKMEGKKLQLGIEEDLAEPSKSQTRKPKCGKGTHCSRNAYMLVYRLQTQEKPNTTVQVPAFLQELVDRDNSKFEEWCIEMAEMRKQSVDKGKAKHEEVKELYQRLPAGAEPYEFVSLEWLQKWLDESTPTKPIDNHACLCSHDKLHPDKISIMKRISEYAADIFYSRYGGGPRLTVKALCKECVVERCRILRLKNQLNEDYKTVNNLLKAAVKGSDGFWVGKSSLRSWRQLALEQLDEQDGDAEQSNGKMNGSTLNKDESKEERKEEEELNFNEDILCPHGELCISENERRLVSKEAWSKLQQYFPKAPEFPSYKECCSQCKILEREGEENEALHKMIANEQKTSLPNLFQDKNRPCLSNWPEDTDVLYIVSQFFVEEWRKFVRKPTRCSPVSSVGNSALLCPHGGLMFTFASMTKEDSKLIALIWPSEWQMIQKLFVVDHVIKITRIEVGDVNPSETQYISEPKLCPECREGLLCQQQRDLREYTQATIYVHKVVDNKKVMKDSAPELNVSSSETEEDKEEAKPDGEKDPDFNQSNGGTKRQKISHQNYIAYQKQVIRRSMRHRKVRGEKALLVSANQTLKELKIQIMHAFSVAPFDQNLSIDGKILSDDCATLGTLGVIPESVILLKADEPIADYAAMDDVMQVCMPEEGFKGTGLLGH
How it was run: as §1

USP5 = molecular target: T4, USP5 (UniProt P45974)
T4 sequence (whole entry): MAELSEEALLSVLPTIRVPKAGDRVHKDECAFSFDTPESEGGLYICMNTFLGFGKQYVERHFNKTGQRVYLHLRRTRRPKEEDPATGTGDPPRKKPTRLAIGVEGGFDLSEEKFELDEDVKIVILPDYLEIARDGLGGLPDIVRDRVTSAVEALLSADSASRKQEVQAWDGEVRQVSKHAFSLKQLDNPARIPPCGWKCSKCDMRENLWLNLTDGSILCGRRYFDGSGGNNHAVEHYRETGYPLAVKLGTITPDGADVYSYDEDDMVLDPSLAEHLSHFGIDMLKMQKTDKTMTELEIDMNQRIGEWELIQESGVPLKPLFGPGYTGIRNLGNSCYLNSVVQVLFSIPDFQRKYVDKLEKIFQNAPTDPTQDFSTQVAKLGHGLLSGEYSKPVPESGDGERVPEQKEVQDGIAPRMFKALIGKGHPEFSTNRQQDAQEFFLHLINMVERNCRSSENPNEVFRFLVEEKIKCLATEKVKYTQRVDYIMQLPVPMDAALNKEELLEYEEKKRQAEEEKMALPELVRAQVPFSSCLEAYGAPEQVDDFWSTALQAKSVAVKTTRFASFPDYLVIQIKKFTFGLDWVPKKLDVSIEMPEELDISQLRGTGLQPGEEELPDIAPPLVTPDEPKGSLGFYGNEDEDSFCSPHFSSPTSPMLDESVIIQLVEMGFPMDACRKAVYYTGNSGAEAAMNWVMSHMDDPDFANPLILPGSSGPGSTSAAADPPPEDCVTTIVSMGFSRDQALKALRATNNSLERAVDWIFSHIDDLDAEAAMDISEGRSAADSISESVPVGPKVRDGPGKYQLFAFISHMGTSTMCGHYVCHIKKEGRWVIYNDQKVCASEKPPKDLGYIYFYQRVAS
How it was run: as §1

USP54 = USP54 (UniProt Q70EL1)
How it was run: as §1

USP7 = USP7 (UniProt Q93009)
How it was run: as §1

USP8 = molecular target: T5, USP8 (UniProt P40818)
T5 sequence (whole entry): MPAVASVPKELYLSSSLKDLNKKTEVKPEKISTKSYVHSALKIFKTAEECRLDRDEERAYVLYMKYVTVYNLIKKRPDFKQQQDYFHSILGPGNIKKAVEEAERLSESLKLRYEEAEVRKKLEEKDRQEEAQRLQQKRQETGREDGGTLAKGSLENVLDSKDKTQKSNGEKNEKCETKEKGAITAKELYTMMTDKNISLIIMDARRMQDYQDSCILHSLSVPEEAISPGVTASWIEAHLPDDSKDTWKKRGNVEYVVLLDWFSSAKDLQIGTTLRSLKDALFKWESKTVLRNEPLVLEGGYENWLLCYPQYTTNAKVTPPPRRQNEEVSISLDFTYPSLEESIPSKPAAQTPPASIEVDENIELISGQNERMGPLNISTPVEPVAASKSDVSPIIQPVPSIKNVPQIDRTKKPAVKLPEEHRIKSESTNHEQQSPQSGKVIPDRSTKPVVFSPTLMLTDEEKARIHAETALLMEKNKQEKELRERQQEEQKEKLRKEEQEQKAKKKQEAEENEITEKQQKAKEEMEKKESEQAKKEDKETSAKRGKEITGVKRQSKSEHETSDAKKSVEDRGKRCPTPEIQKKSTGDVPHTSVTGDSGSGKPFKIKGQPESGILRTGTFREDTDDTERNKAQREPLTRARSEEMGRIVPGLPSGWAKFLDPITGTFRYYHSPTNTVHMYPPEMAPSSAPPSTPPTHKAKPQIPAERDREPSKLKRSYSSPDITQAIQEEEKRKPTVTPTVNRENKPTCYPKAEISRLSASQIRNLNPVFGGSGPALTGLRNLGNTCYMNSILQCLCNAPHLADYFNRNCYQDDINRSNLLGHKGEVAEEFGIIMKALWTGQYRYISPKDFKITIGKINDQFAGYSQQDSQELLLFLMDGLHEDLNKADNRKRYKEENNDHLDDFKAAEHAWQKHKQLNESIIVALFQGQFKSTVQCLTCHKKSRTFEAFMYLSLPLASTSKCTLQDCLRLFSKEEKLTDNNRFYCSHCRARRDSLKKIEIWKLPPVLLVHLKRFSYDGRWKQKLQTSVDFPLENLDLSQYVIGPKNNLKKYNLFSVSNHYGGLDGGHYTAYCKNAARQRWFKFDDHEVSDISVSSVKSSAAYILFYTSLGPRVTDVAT
How it was run: as §1

USP9X = USP9X (UniProt Q93008)
How it was run: as §1

UniProt O00487 = molecular target: UniProt O00487
How it was run: as §1

Measured: log2 ratio of Biotin-Ahx-Ub-VS probe labelling

Chain of USP54 (Q70EL1 whole entry): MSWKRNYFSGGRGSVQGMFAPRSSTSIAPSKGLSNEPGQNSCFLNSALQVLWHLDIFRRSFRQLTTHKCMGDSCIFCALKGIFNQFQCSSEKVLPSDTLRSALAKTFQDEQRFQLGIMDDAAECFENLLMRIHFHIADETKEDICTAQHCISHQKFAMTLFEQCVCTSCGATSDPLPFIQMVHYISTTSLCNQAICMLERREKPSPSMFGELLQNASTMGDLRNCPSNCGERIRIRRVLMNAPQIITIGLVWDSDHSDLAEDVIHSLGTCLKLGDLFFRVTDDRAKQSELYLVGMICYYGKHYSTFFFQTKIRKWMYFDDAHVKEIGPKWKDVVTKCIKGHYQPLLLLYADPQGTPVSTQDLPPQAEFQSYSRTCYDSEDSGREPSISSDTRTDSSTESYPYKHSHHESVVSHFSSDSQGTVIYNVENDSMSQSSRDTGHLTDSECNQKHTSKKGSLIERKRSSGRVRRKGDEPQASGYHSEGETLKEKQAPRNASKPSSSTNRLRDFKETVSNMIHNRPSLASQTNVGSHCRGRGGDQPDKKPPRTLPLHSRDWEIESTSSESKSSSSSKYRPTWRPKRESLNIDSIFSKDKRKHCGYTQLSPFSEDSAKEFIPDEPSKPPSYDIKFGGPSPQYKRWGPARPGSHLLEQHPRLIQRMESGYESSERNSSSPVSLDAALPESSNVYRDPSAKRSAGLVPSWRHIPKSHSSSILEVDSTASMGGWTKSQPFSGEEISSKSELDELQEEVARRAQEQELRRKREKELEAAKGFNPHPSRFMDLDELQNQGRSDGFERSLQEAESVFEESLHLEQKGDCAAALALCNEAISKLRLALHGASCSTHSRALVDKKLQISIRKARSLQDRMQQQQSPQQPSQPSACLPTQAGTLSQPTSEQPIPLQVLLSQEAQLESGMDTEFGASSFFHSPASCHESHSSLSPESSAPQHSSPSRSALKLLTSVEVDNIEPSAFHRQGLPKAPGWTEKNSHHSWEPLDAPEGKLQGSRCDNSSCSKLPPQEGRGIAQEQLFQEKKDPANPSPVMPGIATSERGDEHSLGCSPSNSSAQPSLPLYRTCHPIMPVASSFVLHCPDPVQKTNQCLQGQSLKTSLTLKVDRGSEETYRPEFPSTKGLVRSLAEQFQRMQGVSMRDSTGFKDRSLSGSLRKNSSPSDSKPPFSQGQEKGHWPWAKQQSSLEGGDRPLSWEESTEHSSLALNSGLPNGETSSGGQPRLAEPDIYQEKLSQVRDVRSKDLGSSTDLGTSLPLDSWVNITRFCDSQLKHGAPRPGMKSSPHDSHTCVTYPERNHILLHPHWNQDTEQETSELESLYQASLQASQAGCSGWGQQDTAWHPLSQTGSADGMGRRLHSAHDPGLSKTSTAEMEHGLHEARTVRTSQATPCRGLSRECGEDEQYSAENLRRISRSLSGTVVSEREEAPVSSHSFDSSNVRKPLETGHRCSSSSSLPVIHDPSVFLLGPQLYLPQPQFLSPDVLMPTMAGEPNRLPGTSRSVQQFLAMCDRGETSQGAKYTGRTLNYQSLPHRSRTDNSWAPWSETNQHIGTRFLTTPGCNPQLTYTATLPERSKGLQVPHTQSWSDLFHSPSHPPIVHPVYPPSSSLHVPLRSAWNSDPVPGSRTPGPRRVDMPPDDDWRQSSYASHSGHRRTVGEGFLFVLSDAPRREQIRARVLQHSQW
Chain of USP7 (Q93009 whole entry, looked up): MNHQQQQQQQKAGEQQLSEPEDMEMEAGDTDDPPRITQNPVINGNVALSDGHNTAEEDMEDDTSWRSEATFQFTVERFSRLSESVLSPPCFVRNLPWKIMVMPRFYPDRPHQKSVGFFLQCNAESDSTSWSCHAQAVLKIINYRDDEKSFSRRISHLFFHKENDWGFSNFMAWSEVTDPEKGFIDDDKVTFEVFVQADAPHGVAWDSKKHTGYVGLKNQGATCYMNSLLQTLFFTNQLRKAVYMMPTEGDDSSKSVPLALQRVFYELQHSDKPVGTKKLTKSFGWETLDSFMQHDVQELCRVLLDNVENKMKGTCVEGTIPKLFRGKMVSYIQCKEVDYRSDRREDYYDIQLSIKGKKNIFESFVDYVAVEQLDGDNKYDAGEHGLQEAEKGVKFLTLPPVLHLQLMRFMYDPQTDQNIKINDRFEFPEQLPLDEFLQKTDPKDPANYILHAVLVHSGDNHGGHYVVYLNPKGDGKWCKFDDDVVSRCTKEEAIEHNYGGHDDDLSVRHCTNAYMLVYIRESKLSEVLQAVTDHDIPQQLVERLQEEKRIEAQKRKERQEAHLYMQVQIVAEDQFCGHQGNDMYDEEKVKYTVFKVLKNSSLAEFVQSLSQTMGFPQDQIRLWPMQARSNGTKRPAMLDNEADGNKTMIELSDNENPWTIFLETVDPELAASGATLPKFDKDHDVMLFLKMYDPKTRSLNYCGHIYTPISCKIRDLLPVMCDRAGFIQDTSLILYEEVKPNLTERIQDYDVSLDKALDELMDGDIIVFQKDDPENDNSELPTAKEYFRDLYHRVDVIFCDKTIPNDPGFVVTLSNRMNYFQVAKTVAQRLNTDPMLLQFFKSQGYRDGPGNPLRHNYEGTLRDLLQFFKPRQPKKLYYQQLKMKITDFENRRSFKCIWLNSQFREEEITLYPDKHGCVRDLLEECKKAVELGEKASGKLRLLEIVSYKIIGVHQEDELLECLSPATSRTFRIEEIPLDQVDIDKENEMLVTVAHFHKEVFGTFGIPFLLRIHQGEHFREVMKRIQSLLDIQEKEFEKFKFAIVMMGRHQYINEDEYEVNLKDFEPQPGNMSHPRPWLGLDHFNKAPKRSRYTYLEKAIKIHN
Chain of USP46 (P62068 whole entry): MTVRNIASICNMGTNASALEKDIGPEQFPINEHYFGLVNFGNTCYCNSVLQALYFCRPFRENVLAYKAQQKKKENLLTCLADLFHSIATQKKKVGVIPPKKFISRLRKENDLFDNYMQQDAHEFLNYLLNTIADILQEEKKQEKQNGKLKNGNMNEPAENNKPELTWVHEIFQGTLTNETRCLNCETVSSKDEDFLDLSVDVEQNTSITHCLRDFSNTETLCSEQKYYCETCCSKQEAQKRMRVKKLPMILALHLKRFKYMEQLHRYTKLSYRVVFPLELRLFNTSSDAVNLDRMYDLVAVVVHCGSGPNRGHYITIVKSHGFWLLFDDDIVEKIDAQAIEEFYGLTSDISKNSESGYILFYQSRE
Chain of UniProt O00487 (O00487 whole entry): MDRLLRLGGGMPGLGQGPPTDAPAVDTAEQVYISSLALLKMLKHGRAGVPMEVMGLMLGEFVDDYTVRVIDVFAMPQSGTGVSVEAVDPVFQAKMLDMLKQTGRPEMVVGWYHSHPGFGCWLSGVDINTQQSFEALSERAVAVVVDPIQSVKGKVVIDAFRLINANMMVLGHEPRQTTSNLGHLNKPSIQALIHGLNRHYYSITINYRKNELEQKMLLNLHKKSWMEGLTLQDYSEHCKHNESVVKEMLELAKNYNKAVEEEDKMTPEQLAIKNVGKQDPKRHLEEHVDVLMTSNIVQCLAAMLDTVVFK

O=C(CCl)Nc1nc(-c2cccs2)cs1
inactive: USP42 0.598 | USP46 -0.255 | USP47 -0.799 | USP48 -0.537 | USP5 0.0914 | USP54 0.00682 | USP7 -0.679 | USP8 0.0395 | USP9X -0.505 | UniProt O00487 -0.17

From the supplement of paper PMC11732987, “Enantioselective OTUD7B fragment discovery through chemoproteomics screening and high-throughput optimisation” (Communications Chemistry, 2025)
